Data published in the antibiotic and cytotoxicity screens of Wong et al. (2023).
In all, about 39,000 compounds went through this assay and about 3,300 (8.5%) were called active. The sample as a whole holds a higher share of actives than the screen did.

test system: HepG2; test: cytotoxicity call (relative viability < 0.9); conditions: 10 µM

| SMILES | cytotoxicity call |
| --- | --- |
| COc1ccc2c3c([nH]c2c1)[C@@H](CO)N(C[C@]13CCN(CC1)Cc1ccc(cc1)F)C(=O)Nc1ccc(cc1)F | active |
| COc1ccc(S(=O)(=O)N(C)C[C@@H]2Oc3ccc(NS(=O)(=O)c4ccccc4)cc3CC(=O)N([C@H](C)CO)C[C@@H]2C)cc1 | inactive |
| O=C1CN(N=Cc2ccc(-c3ccc([N+](=O)[O-])cc3)o2)C(=O)[N-]1.[Na+] | inactive |
| CC(=O)N[C@H]1C/C=C/C[C@@H](CC(=O)NCc2ccc(Cl)cc2)C(=O)NC[C@@H](c2ccccc2)OC1=O | inactive |
| CC(O)C(=O)Nc1c(I)c(C(=O)NC(CO)CO)c(I)c(C(=O)NC(CO)CO)c1I (centres undefined) | inactive |
| CC(C)C[C@H](NP(=O)(O)O[C@H]1O[C@@H](C)[C@@H](O)[C@@H](O)[C@@H]1O)C(=O)N[C@H](Cc1c[nH]c2ccccc12)C(=O)O | inactive |
| CO[C@H]1O[C@H](CO)[C@@H](OC(=O)Nc2cccc(F)c2)[C@H](OC(=O)Nc2ccccc2-c2ccccc2)[C@@H]1OC(=O)Nc1ccccc1-c1ccccc1 | inactive |
| COc1ccc(S(=O)(=O)Nc2cccc3c2O[C@H](CN(C)Cc2ccc(-c4ccccc4)cc2)[C@H](C)CN([C@@H](C)CO)C3=O)cc1 | inactive |
| Cc1noc(C)c1S(=O)(=O)Nc1cccc2c1O[C@H](CN(C)Cc1ccc(C(=O)O)cc1)[C@@H](C)CN([C@H](C)CO)C2=O | inactive |
| C[C@H]1CCCCO[C@H](CN(C)S(=O)(=O)c2ccc(Cl)cc2)[C@@H](C)CN([C@@H](C)CO)C(=O)c2cc(NS(=O)(=O)c3cccs3)ccc2O1 | inactive |
| C[C@H](CO)N1C[C@H](C)[C@H](CN(C)Cc2ccccc2)Oc2ncc(-c3cccc(C(F)(F)F)c3)cc2C1=O | inactive |
| C[C@H]1CC(=O)Nc2c1c(N)nn2C | inactive |
| CC(C)C[C@@H](NC(=O)CCN)C(=O)O | active |
| C[C@@H]1CN([C@@H](C)CO)C(=O)Cc2cc(NC(=O)NC3CCCCC3)ccc2O[C@H]1CN(C)Cc1ccc(Oc2ccccc2)cc1 | inactive |
| Cc1noc(C)c1S(=O)(=O)Nc1ccc2c(c1)C(=O)N([C@@H](C)CO)C[C@H](C)[C@H](CN(C)S(=O)(=O)c1ccccc1)O2 | inactive |
| C[C@H](CO)N1C[C@H](C)[C@H](CN(C)S(=O)(=O)c2ccc(F)cc2)OCCCC[C@H](C)Oc2ccc(NS(=O)(=O)c3cn(C)cn3)cc2C1=O | inactive |
| C#Cc1cnc(OC)cn1 | inactive |
| C[C@@H]1CCCCO[C@@H](CN(C)Cc2ccc(Cl)c(Cl)c2)[C@H](C)CN([C@@H](C)CO)C(=O)c2cc(NS(=O)(=O)c3ccc(Cl)cc3)ccc2O1 | active |
| Cc1cccc(Nc2ccccc2C(=O)O)c1C | inactive |
| O=C(C[C@@H]1CC[C@H](NC(=O)CN2CCOCC2)[C@@H](CO)O1)NC1CCC1 | inactive |
| C[C@@H]1CN([C@H](C)CO)C(=O)c2cc(NC(=O)Nc3ccc4c(c3)OCO4)ccc2O[C@H]1CN(C)Cc1ccc(Oc2ccccc2)cc1 | inactive |
| COCC(=O)Nc1ccc2c(c1)OC[C@@H](C)N(C(=O)Cc1cccnc1)C[C@H](C)[C@@H](OC)CN(C)C2=O | inactive |

| SMILES | cytotoxicity call |
| --- | --- |
| COc1ccc(S(=O)(=O)Nc2ccc3c(c2)C(=O)N([C@@H](C)CO)C[C@@H](C)[C@@H](CN(C)C(=O)Nc2ccc4c(c2)OCO4)OCCCC[C@@H](C)O3)cc1 | active |
| CNC[C@@H]1Oc2ccc(NC(=O)Cn3cnnn3)cc2C(=O)N([C@@H](C)CO)C[C@H]1C | inactive |
| C[C@@H]1CCCCO[C@@H](CN(C)Cc2ccccc2)[C@H](C)CN([C@@H](C)CO)C(=O)c2cc(NC(=O)Nc3ccccc3)ccc2O1 | active |
| C[C@H](CO)N1C[C@H](C)[C@H](CN(C)C(=O)Nc2ccc(C(F)(F)F)cc2)Oc2ccc(NC(=O)Cc3cn(C)c4ccccc34)cc2C1=O | inactive |
| COc1cc(C(=O)NCc2ccc(OCCN(C)C)cc2)cc(OC)c1OC.Cl | inactive |
| CC(C)=CCCC(C)=CCO | active |
| C[C@@H]1CN([C@H](C)CO)C(=O)c2cc(NC(=O)CCC(F)(F)F)ccc2O[C@@H](C)CCCCO[C@H]1CN(C)C(=O)C1CCCCC1 | inactive |
| C[C@@H]1CN([C@@H](C)CO)S(=O)(=O)c2ccc(C#CC(C)(C)O)cc2O[C@H]1CN(C)C(=O)C1CCCCC1 | inactive |
| CC1NC(=O)C2CCCN2C(=O)C(CC(N)=O)NC(=O)C2CSSCC(N)C(=O)NC3CSSCC(NC1=O)C(=O)NC(C(C)O)C(=O)NCC(=O)NC(C(=O)NC(Cc1ccc(O)cc1)C(=O)O)CSSCC(NC(=O)C(Cc1ccc(O)cc1)NC(=O)C(CCC(=O)O)NC3=O)C(=O)N2 (centres undefined) | inactive |
| COc1ccc(S(=O)(=O)N(C)C[C@@H]2Oc3cc(C#CC4CCCC4)ccc3S(=O)(=O)N([C@H](C)CO)C[C@H]2C)cc1 | inactive |
| C[C@H](CO)N1C[C@H](C)[C@H](CN(C)C(=O)Nc2ccc(F)cc2)Oc2ncc(-c3cccc(C(F)(F)F)c3)cc2C1=O | inactive |
| C[C@H](CO)N1C[C@H](C)[C@@H](CN(C)Cc2cccc3c2OCCCO3)OCc2cn(nn2)CCCC1=O | inactive |
| CCOC(=O)CCCCCC(=O)Nc1ccc2c(c1)C(=O)N([C@@H](C)CO)C[C@H](C)[C@H](CN(C)S(C)(=O)=O)O2 | inactive |
| C[C@H]1CN([C@@H](C)CO)C(=O)c2cccc(NC(=O)Nc3ccccc3)c2O[C@@H]1CN(C)C(=O)Nc1ccc(C(F)(F)F)cc1 | inactive |
| Cc1ccc(S(=O)(=O)N(C)C[C@@H]2Oc3ccc(NS(=O)(=O)c4ccccc4)cc3CC(=O)N([C@H](C)CO)C[C@H]2C)cc1 | inactive |
| C[C@H]1CN([C@@H](C)CO)C(=O)Cc2cc(NS(=O)(=O)c3ccc(F)cc3)ccc2O[C@@H]1CN(C)Cc1ccncc1 | inactive |
| COc1ccc(S(=O)(=O)N(C)C[C@H]2Oc3ccc(NS(=O)(=O)c4c(C)noc4C)cc3C(=O)N([C@H](C)CO)C[C@H]2C)cc1 | inactive |
| C[C@@H]1CN([C@H](C)CO)C(=O)c2cc(NS(=O)(=O)c3ccccc3)ccc2O[C@@H](C)CCCCO[C@H]1CN(C)S(=O)(=O)c1ccc(Cl)cc1 | active |
| C[C@H](CO)N1C[C@H](C)[C@@H](CN(C)CC2CCCCC2)OCCCC[C@H](C)Oc2ccc(NC(=O)Nc3ccc(C(F)(F)F)cc3)cc2C1=O | active |
| C[C@@H]1CN([C@@H](C)CO)C(=O)c2cc(NS(=O)(=O)c3ccc(Cl)cc3)ccc2O[C@@H](C)CCCCO[C@H]1CN(C)C(=O)Cc1ccccc1 | inactive |
| C[C@@H]1CN([C@H](C)CO)C(=O)c2cc(NS(=O)(=O)c3ccc(F)cc3)ccc2O[C@@H]1CN(C)S(=O)(=O)c1cccs1 | inactive |
| CC1=NCCC2c3ccc(O)cc3NC12 (centres undefined) | active |

| SMILES | cytotoxicity call |
| --- | --- |
| COc1ccc(S(=O)(=O)N[C@H]2CC[C@@H](CC(=O)N3CCC(Cc4ccccc4)CC3)O[C@@H]2CO)cc1 | inactive |
| Cc1ccc(S(=O)(=O)N(C)C[C@@H]2OCCCC[C@@H](C)Oc3ccc(NC(=O)Cc4ccccc4)cc3C(=O)N([C@H](C)CO)C[C@@H]2C)cc1 | inactive |
| C[C@H]1CN([C@@H](C)CO)C(=O)c2cc(NC(=O)Nc3ccc(C(F)(F)F)cc3)ccc2O[C@H]1CN(C)Cc1ccc(Oc2ccccc2)cc1 | active |
| O=c1nc(NCCN2CCOCC2)cn[nH]1 | inactive |
| C[C@H]1CN([C@@H](C)CO)C(=O)CCCn2nncc2CO[C@H]1CN(C)C(=O)c1ccc(N2CCN(C)CC2)cc1 | inactive |
| C[C@H]1CN([C@@H](C)CO)C(=O)c2cc(NS(=O)(=O)c3ccc(Cl)cc3)ccc2O[C@H]1CN(C)Cc1ccc(Cl)c(Cl)c1 | active |
| CCOC(=O)C(=O)N(C)CC(OC)OC | inactive |
| COc1ccc2c3c([nH]c2c1)[C@H](CO)N(C[C@]13CCN(CC1)Cc1ccccc1OC)C(=O)Nc1ccc(cc1)F | inactive |
| C#CCN([C@H](/C=C/C1CC1)[C@@H](O)CCn1cc(-c2ccc(C(=O)NO)s2)nn1)[C@@H](Cc1ccccc1)C(=O)OC | inactive |
| C[C@@H]1CN([C@@H](C)CO)C(=O)c2c(c3ccccc3n2C)-c2ccccc2CO[C@@H]1CN(C)Cc1ccc2c(c1)OCO2 | inactive |
| CN(C)C(=O)N1C[C@@H]2[C@@H](C1)C(=O)N(C)C21CCN(S(C)(=O)=O)CC1 | inactive |
| C[C@H]1CN([C@@H](C)CO)C(=O)c2cccc(NS(=O)(=O)c3ccc(F)cc3)c2O[C@@H]1CN(C)Cc1ccc(Oc2ccccc2)cc1 | inactive |
| C[C@@H]1CN([C@@H](C)CO)C(=O)c2cc(NC(=O)CCCN(C)C)ccc2O[C@@H]1CN(C)Cc1ccc(Oc2ccccc2)cc1 | active |
| C[C@@H]1CCCCO[C@H](CN(C)C(=O)C2CCCCC2)[C@H](C)CN([C@@H](C)CO)C(=O)c2cc(NC(=O)NC3CCCCC3)ccc2O1 | active |
| CC=NN(C)C=O | inactive |
| COc1ccc(C(=O)NC(CO)(CO)CO)cc1OC | inactive |
| C[C@H](N)CCCP(=O)(O)O | inactive |
| COc1ccccc1C#Cc1ccc2c(c1)O[C@@H](CN(C)Cc1cccnc1)[C@@H](C)CN([C@@H](C)CO)S2(=O)=O | active |
| O=S(=O)(c1cccc2cnccc12)N1CCCNCC1 | active |
| NCC[C@H]1CC[C@H](NC(=O)Nc2ccc(F)cc2)[C@H](CO)O1 | inactive |
